Source: PubChem BioAssay (National Center for Advancing Translational Sciences (NCATS))
This is a sample that favours compounds with a hit; in the whole collection about 9% have one here.
JMJD2A Tudor inh = qHTS Assay for Inhibitors of JMJD2A-Tudor Domain; AlphaScreen JMJD2A-Tudor / H3K4me3 peptide binding; AID 504339, 2011; Lysine-specific demethylase 4A (Homo sapiens), O75164; 390,000 tested, 4.4% active; Potency, µM (top dose mostly 114 µM), inactives show at the top dose activity change, negative = inhibition, actives largely listed as inhibitors; further: on the % scale 0 is the no-effect control and ±100 the full control effect; nearly all actives have a fitted effect of over 50% in size
Target sequence (O75164 whole entry, looked up, the tested form may be a part): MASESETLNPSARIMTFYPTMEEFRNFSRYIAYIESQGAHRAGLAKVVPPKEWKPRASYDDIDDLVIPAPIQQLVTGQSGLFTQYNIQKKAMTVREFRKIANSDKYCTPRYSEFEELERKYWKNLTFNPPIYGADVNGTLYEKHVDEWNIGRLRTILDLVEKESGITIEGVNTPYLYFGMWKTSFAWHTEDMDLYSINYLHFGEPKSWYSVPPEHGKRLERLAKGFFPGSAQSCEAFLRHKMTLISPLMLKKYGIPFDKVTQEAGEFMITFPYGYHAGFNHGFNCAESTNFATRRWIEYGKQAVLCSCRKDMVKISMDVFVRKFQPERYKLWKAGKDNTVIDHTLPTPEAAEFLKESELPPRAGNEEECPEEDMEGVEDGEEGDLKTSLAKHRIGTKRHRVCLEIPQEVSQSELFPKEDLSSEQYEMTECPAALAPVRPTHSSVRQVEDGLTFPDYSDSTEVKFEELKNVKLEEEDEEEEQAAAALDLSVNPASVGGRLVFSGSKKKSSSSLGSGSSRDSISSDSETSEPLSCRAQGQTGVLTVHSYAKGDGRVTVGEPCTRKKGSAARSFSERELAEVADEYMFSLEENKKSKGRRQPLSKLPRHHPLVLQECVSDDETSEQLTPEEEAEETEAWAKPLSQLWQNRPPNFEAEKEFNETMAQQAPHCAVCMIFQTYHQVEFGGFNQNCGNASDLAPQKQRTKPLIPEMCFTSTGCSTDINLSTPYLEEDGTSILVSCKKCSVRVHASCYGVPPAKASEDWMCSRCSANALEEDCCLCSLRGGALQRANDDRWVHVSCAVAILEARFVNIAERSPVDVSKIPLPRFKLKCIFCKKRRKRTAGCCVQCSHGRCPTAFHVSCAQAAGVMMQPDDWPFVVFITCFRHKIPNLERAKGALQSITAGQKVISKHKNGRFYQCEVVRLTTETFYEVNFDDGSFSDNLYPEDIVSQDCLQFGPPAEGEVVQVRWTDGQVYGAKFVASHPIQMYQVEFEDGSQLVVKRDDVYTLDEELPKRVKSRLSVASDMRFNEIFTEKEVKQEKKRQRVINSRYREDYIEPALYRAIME
G9a inh = qHTS Assay for Inhibitors of Histone Lysine Methyltransferase G9a; 350,000 tested, 8.8% active; Potency, µM (titrated, usually from 102 µM), for inactives: at the highest dose activity, negative = inhibition, hits mostly inhibitors; G9a H3K9 monomethylation, AlphaScreen, 2 h; further: on the % scale 0 is the no-effect control and ±100 the full control effect; nearly all actives have a fitted effect of over 75% in size
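G9a (20 nM) was preincubated 15 min with compound, then reacted 2 h at room temperature with 500 nM biotin-H3K9 peptide and 20 µM SAM. Monomethyl-H3K9 detected by AlphaScreen using anti-H3K9me1 antibody.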
PLK1 PBD block = qHTS for Inhibitors of PLK1-PDB (polo-like kinase 1 - polo-box domain): Primary Screen | Serine/threonine-protein kinase PLK1 (Homo sapiens), P53350 | Plk1 PBD binding of FITC phosphopeptide, fluorescence polarization | Potency, µM, for the others: max response, negative = inhibition, hits mostly inhibitors | 360,000 tested, 2.8% active; further: series mostly up to about 57 µM; on the % scale 0 is the no-effect control and ±100 the full control effect; nearly all actives have a fitted effect of over 65% in size
BAZ2B block = qHTS Assay for Inhibitors of BAZ2B; Potency, µM (highest dose often 114 µM), without a hit: at the top dose activity change, negative = inhibition, hits mostly inhibitors; AID 504333, 2011; Bromodomain adjacent to zinc finger domain protein 2B (Homo sapiens), Q9UIF8; AlphaScreen BAZ2B-H3K14Ac peptide displacement; 360,000 tested, 4.4% active; further: on the % scale 0 is the no-effect control and ±100 the full control effect; nearly all actives have a fitted effect of over 60% in size
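AlphaScreen displacement: compounds (up to 110uM) incubated 30 min at room temperature with a preformed 50 nM BAZ2B/50 nM biotinylated H3K14Ac peptide complex in PBS pH 7.4 with Tween-20. Donor and acceptor beads at 10 ug/mL final added, 20 min light-protected before reading.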
12-LOX inh = Primary qHTS assay for inhibitors of human arachidonate 12S-lipoxygenase (ALOX12): Round 2; purified 12hLO, xylenol orange hydroperoxide absorbance; AID 1671190, 2021; Potency, µM (top dose mostly 108 µM), for inactives: at the highest dose activity change, negative = inhibition, hits mostly inhibitors; 580,000 tested, 1.1% active; Polyunsaturated fatty acid lipoxygenase ALOX12 (Homo sapiens), P18054; further: on the % scale 0 is the no-effect control and ±100 the full control effect
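Purified human 12hLO (150 nM final) in 25 mM Hepes, 0.01% Triton X-100, pH 7.0 was preincubated 15 min at room temperature with compound. Then 40 uM arachidonic acid was added, 30 min. Hydroperoxide was read by Fe-XO absorbance ratio 573/405 nm.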
HP1b binding inh = HTS for Inhibitors of HP1-beta Chromodomain Interactions with Methylated Histone Tails; Chromobox protein homolog 1 (Homo sapiens), P83916; AlphaScreen HP1-beta / biotin-H3K9me3 peptide binding; Potency, µM (doses to about 114 µM), without a hit: at the highest dose activity change, negative = inhibition, actives largely listed as inhibitors; 390,000 tested, 0.56% active; AID 540317, 2011; further: nearly all actives have a fitted effect of over 70% in size
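AlphaScreen: HP1-beta (50 nM) preformed 30 min with biotin-H3(1-18)K9me3 peptide (50 nM) in PBS pH 7.4, 0.01% Tween-20. Compound added for 30 min at RT, then streptavidin donor/nickel chelate acceptor beads (10 ug/mL) for 30 min.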
* = called active by the depositor; ? = inconclusive; · = no result shown; [ ] = remark or other dose. The call rests on the fitted dose curve; in most records, active means well fitted curve in the direction sought with a large enough effect; inconclusive means small, poorly fitted or top-dose-only effect, or another doubt; inactive means no such curve, though single readings can be large; an effect the other way counts as inactive or inconclusive. Potency means the concentration at half of the fitted maximal effect.

SMILES	JMJD2A Tudor inh	G9a inh	PLK1 PBD block	BAZ2B block	12-LOX inh	HP1b binding inh
CC(NC(=O)CSc1nc2sc3c(c2c(=O)n1-c1ccccc1)CCCC3)c1ccccc1 (stereo not given)	-26.0%	15.0%[59 µM]	-7.1%	6.2%	-8.0%	11.2%
Cc1ccc(Nc2cc(=O)[nH]c(=O)[nH]2)c(C)c1	-4.1%	-8.9%[12.7 µM]	-5.7%	-30.4%	0.0%	29.2%
O=C(CN(C(=O)CNS(=O)(=O)c1ccc(F)cc1)c1cccc(F)c1)NCC1CCCO1 (stereo not given)	1.4%	-12.1%	-3.3%	7.6%	9.6%	31.0%
CCOC(=O)c1ccc(N=c2scc(C)n2CC)cc1	39.8µM*	22.4µM*	0.4%	39.8µM*	?	?
CCCn1c(SCC(=O)c2ccc(CC)cc2)n[nH]c1=O	-5.6%	·	8.44µM*	4.0%	147.6%	41.7%
Cc1cccc(CC(=O)N2CCN(c3cc(-c4cccs4)[nH]n3)CC2)c1	·	·	·	·	4.6%	·
O=C(CC1CCCN(c2cn[nH]c(=O)c2)C1)NCCC1=CCCCC1 (stereo not given)	·	·	·	·	44.1%	·
CCN1CC(c2ccccc2)CC2(CCN(CC(=O)N(C)CC)CC2)C1 (stereo not given)	·	·	·	·	6.3%	·
CC(=O)c1ccc2c(c1)N(C)c1ccccc1S2	151.2%[57.1 µM]	159.8%[59 µM]	-15.5%	222.9%	?	456.3%
Cc1ccnc2ccc(P(=O)(c3ccccc3)c3ccccc3)cc12	·	9.4%	·	-15.9%	·	·
COc1ccc(C(=O)CSc2nc3ncccc3[nH]2)cc1OC	-1.4%	-3.1%	-11.1%	-13.6%	125.1%	20.4%
O=C(Nc1cc(N2CCCCC2)ncn1)c1ccc(F)cc1	-19.2%	-6.2%	29.9µM*	-19.7%	3.8%	-7.1%
O=C1NCc2ccccc2CC12CCN(Cc1ccc(-c3ccccc3)cc1)C2 (stereo not given)	·	·	·	·	39.8µM*	·
FC(F)(F)c1ccc(/C=N/N2CCN(Cc3cccc4ccccc34)CC2)cc1	-19.7%[57.1 µM]	-12.0%	1.7%	-29.5%[57.1 µM]	0.0%	-1.7%
O=C(Cn1nc(C(=O)O)c2ccccc2c1=O)NCC1CCCO1 (stereo not given)	-4.4%	70.8µM*	-11.4%	3.0%	-3.8%	11.3%
COCC(=O)N[C@H]1C[C@@H](c2nc(-c3ccc(Cl)cc3)no2)N(C)C1	·	·	·	·	8.8%[176 µM]	·
O=[N+]([O-])c1ccc(N/N=C2\CC3CC=CC23)cc1 (stereo not given)	?	44.7µM*	-3.9%	?	?	16.2%
Cn1cccc1/C=N/NC(=O)c1cc2ccccc2cc1O	?	-7.9%	-1.0%	28.2µM*	?	?
O=[N+]([O-])c1ccc2nc(SCc3cn4ccccc4n3)[nH]c2c1	-19.4%	10µM*	-15.9%	1.9%	17.8%	18.3%
O=C(O)C1=C(Nc2ccccc2)OCC1=O	?	39.8µM*	-6.6%	-0.6%	?	24.0%
O=C(Nc1ccc(S(=O)(=O)Nc2ccccn2)cc1)c1cccc(Cl)c1	-14.1%	25.1µM*	-9.4%	-14.2%	?	-6.6%
COC(=O)c1ccc2c(=O)n3nc(Nc4cc(OC)ccc4OC)sc3nc2c1	-19.3%	-14.3%[59 µM]	·	0.3%	-4.0%	27.1%
CCOC(=O)C(Cc1ccc(O)cc1)NC(=O)c1cc2c(cn1)[nH]c1ccccc12 (stereo not given)	·	·	-14.0%	·	-2.7%	·
Cc1cc(C)nc(N/N=C/C2=C(O)CC(c3ccc(F)cc3)CC2=O)n1 (stereo not given)	31.6µM*	1.3%	-4.9%	22.4µM*	-21.8%	44.5%
N#CC(=C1C=C(Br)C(=NO)C=C1Cl)c1cccc2ccccc12	·	·	-9.8%	·	?	·
SMILES	JMJD2A Tudor inh	G9a inh	PLK1 PBD block	BAZ2B block	12-LOX inh	HP1b binding inh
OC(CN1CCN(c2ccccc2)CC1)Cn1c2ccccc2c2ccccc21 (stereo not given)	?	31.6µM*	-0.9%	?	0.0%	-30.8%
COc1ccccc1C(=O)NNC(=S)Nc1ccccc1	-6.9%	28.2µM*	-4.0%	5.4%	-10.6%	27.6%
O=[N+]([O-])c1ccccc1/C=C/CN1CCSCC1	12.6µM*	·	-12.7%	50.1µM*	-35.1%	?
COc1cc(OC)c(N(C)S(=O)(=O)c2cccc(C(=O)NCc3cccs3)c2)cc1Cl	·	·	-0.6%	·	10µM*	·
O=C(c1ccc2c(c1)CCCC2)N1CCN(c2nc3c(F)cccc3s2)CC1	-11.7%	-15.5%[59 µM]	·	-17.6%	-29.9%	-12.9%
Cn1cnc([N+](=O)[O-])c1SCC(O)CN1CCCCC1 (stereo not given)	-14.5%	-1.6%	-5.1%	-17.6%	-12.5%	25.1%
COc1cc(C(CC(=O)N2CCCC2)c2c(OC)cc(OC)c3c(-c4ccccc4)cc(=O)oc23)cc(OC)c1OC (stereo not given)	56.2µM*	7.3%[12.7 µM]	-21.5%	50.1µM*	?	-13.0%
O=C(N/N=C/c1ccoc1)c1ccc(Br)cc1	-29.8%	53.4%	-21.8%	?	-6.5%	15.1%
O=C(Nc1ccc(N2CCCC2)c(Cl)c1)c1cccs1	44.7µM*	28.2µM*	-6.4%	44.7µM*	5.8%	?
O=S(=O)(Nc1nc2ccccc2nc1N1CCN(CCO)CC1)c1cc(F)ccc1F	-5.4%	7.08µM*	-4.9%	18.2%	478.7%	43.0%
Cc1ccsc1CN1CCN(c2ccccn2)CC1	1.78µM*	?	-7.8%	50.1µM*	-36.2%	-52.9%
CC1(C)OC2C(CO)OC(n3cnc4c(=S)nc[nH]c43)C2O1 (stereo not given)	?	8.91µM*	-10.6%	50.1µM*	?	?
COc1ccc(CCn2c(=O)[nH]c3cc(C(=O)N4CCN(c5ccccc5)CC4)ccc3c2=O)cc1OC	-6.7%	8.9%	-18.6%	-6.4%	2.4%	13.8%
NC(=O)c1ccc(-n2nnnc2Oc2ccccc2C(=O)N2CCOCC2)cc1	3.8%	-36.8%[12.7 µM]	-3.5%	12.9%	29.0%	20.2%
CCN1C(=O)C(CC(=O)NCCOC)Sc2ncccc21 (stereo not given)	·	·	·	·	3.6%	·
